The results in this text go back to PubChem BioAssay AID1259418 (Broad Institute, 2018).

The structures appear in SMILES notation. In all, about 3,400 compounds went through this assay and about 840 (25%) were called active. About 11% were inconclusive and are not listed.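 How the source made its calls: active means fitted half-maximal concentration of signal decrease at or below twice the sample's top tested concentration; inconclusive means flat curve between -70 and -30 percent, or poor fit; inactive means flat within 30 percent, signal rise, or potency above limit.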 A selection follows. Entries with a potency or affinity are not part of this list.

A short description of this assay: inhibitors of Toxoplasma growth in IFN-γ-primed HeLa – cell-based, ME49Luc, luciferase, 72 h, dose response (AID 1259418). Conditions: T. gondii ME49Luc in IFN-y HeLa, stronger effect = lower value, -100% = high-dose IFN-γ control wells; at 19.5 µM unless noted.
Turning to `CCOc1ccc(-c2nc(CN3CCN(C(=O)Nc4ccccc4C(=O)OC)CC3)c(C)o2)cc1`, the max activity is 6.24% [at 0.16 µM] (inactive).

On to `COc1cc(CCC(=O)N2CCC3(CC2)Nc2ccc(C)c(C)c2-n2cccc23)cc(OC)c1OC`, for which the max activity was -12.8% [at 2.6 µM] (inactive).

Take `O=C(c1ccccc1F)N1CCC2(CC1)Nc1ccc(Cl)cc1-n1cccc12`: the max activity was -6.53% [at 0.35 µM] (inactive). Turning to `O=C(c1ccc(F)cc1)N1CCC2(CC1)Nc1ccc(Cl)cc1-n1cccc12`, the max activity was 13.8% [at 0.68 µM] (inactive). Take `COc1ccc(-c2nc(NCCc3ccc(SC)cc3)c3ccccc3n2)cc1`: the max activity is -32.9% (inactive). In the case of `CCOC(=O)CSC1=Nc2ccccc2C2=NC(CC(=O)NCc3ccc(F)cc3)C(=O)N12` (stereo not drawn) it was 17.3% (inactive). On to `CS(=O)(=O)N1CC(=O)N2[C@H](CO)[C@@H](c3ccc(C#CCC4CCCC4)cc3)[C@H]2C1`, for which the max activity was 29.5% [at 11 µM] (inactive). Turning to `CS(=O)(=O)N1CC(=O)N2[C@H](CO)[C@H](c3ccc(C#CCC4CCCC4)cc3)[C@@H]2C1`, the max activity was 13.6% [at 10 µM] (inactive).

Take `CS(=O)(=O)N1CC(=O)N2[C@H](CO)[C@@H](c3ccc(Br)cc3)[C@H]2C1`: the max activity was 27.1% (inactive). Regarding `CC(C)C#Cc1ccc([C@H]2[C@@H](CO)N3C(=O)CN(S(=O)(=O)c4ccccc4)C[C@H]23)cc1`, the max activity is -8.27% [at 10 µM] (inactive). For the compound `CC(C)C#Cc1ccc([C@H]2[C@@H](CO)N3C(=O)CN(S(=O)(=O)c4ccccc4)C[C@@H]23)cc1`, the max activity is 19.2% [at 10 µM] (inactive). Turning to `CS(=O)(=O)N1CC(=O)N2[C@@H](CO)[C@H](c3ccc(C#Cc4ccc(F)cc4)cc3)[C@@H]2C1`, the max activity is 11.8% [at 10 µM] (inactive).

Take `Cc1ccc(C)c(CSc2ccc(-c3sc(-c4ccc(F)cc4)nc3C)nn2)c1`: the max activity is -9.1% [at 5 µM] (inactive). As for `COc1ccc(-c2nc(NCc3ccccc3OC)c3ccccc3n2)cc1`, the max activity is -10.7% [at 0.68 µM] (inactive). In the case of `O=C(Nc1ccc(-c2nc(-c3cccc(Br)c3)co2)cc1)Nc1cccc(F)c1` it was -13.2% [at 2.6 µM] (inactive). For the compound `COc1ccc(-n2c(C)cc(CNS(=O)(=O)c3ccc4c(c3)CCC(=O)N4)c2C)cc1`, the max activity is 35.1% (inactive). For the compound `CCS(=O)(=O)N1CSC[C@@H]1C(=O)NCCc1csc(-c2ccccc2)n1`, the max activity is 7.03% [at 5 µM] (inactive).

With `O=C(NCCc1csc(-c2ccccc2)n1)[C@H]1CSCN1S(=O)(=O)c1ccccc1`, the max activity was 14.6% (inactive). In the case of `Cc1ccccc1S(=O)(=O)N1CSC[C@@H]1C(=O)NCCc1csc(-c2ccccc2)n1` it was -13% [at 0.16 µM] (inactive); in that of `O=C(NCCc1csc(-c2ccccc2)n1)[C@H]1CSCN1S(=O)(=O)c1ccc(F)cc1`, 15.5% [at 10 µM] (inactive).

Regarding `O=C(NCCc1csc(-c2ccccc2)n1)[C@H]1CSCN1S(=O)(=O)Cc1ccccc1`, the max activity is 17.7% [at 2.6 µM] (inactive). For `CCc1ccc(S(=O)(=O)N2CSC[C@@H]2C(=O)NCCc2csc(-c3ccccc3)n2)cc1`, the max activity was -11.2% [at 0.68 µM] (inactive). For `COc1ccc(-c2nc(N3CCN(c4ccc(C)cc4C)CC3)c3ccccc3n2)cc1`, the max activity was -12.6% [at 0.16 µM] (inactive). For `COc1ccc(CC(=O)Nc2ccc(-c3nc(-c4cc(C)ccc4C)co3)cc2)cc1`, the max activity is 17.8% [at 0.16 µM] (inactive).

Consider `CN1c2ccc(C3=CCCCC3)cc2[C@@H]2[C@@H](CCN2C(=O)C2CCOCC2)[C@H]1CO`, for which the max activity is 43.9% (inactive). Consider `COc1ccc(NC(=O)N2CC[C@@H]3[C@H]2c2cc(C4=CCCCC4)ccc2N(C)[C@H]3CO)cc1`, for which the max activity was 18.9% [at 0.3 µM] (inactive).

As to `Cc1ccc(-c2coc(-c3ccc(NC(=O)C(C)C)cc3)n2)cc1`, the max activity is 38.3% (inactive).

On to `COc1ccc(C)cc1NC(=O)Nc1ccc(-c2nc(-c3cc(C)ccc3C)co2)cc1`, for which the max activity is 9.85% [at 0.35 µM] (inactive).

Regarding `Cc1cc(C)c2c(=O)n(Cc3nc(-c4cccc(Cl)c4)oc3C)c(=O)n(-c3ccccc3)c2n1`, the max activity is -9.3% [at 0.16 µM] (inactive). `COc1ccccc1CNC(=O)CC1N=C2c3ccccc3N=C(SCc3ccccc3F)N2C1=O` (stereo not drawn): the max activity is 21.2% [at 1.35 µM] (inactive). For the compound `O=C(Cc1cccc(F)c1)Nc1ccc2c(c1)CCC(=O)N2`, the max activity is -7.77% (inactive). On to `O=C(C[C@@H]1CC[C@@H]2[C@H](COC[C@@H](O)CN2C(=O)Nc2cc(Cl)cc(Cl)c2)O1)N1CCOCC1`, for which the max activity was 20.4% (inactive). In the case of `COCCO[C@H]1CCN(Cc2c(C)noc2C)[C@H]1Cc1ccccc1` it was 11.4% (inactive); in that of `Cc1ccc(-c2coc(-c3ccc(NC(=O)Cc4cccs4)cc3)n2)c(C)c1`, 116% (inactive).

Take `COc1cc(OC)cc(C(=O)Nc2ccc(-c3nc(-c4ccccc4)co3)cc2)c1`: the max activity was -34% [at 1.35 µM] (inactive). Next, `N#Cc1cccc(-c2ccc3c(c2)[C@H]2[C@H](CCN2C(=O)c2ccccc2F)[C@@H](CO)N3)c1`: 16.6% [at 10 µM] (inactive).

Turning to `Cc1ccc(S(=O)(=O)N2CC[C@@H]3[C@H](CO)Nc4ccc(-c5cccc(C(=O)N(C)C)c5)cc4[C@@H]32)cc1`, the max activity is 26.4% [at 5 µM] (inactive). Take `COc1ccccc1-c1ccc2c(c1)[C@@H]1[C@@H](CCN1S(=O)(=O)c1ccc(C)cc1)[C@H](CO)N2`: the max activity is 39.6% [at 5 µM] (inactive).

Regarding `O=S(=O)(c1cccc(F)c1)N1CC[C@@H]2[C@H]1c1cc(C#Cc3ccccc3F)ccc1N[C@@H]2CO`, the max activity was 6.78% [at 0.3 µM] (inactive).

With `O=C(c1ccc2c(c1)OCO2)N1CC[C@@H]2[C@H]1c1cc(C#Cc3ccccc3)ccc1N[C@@H]2CO`, the max activity was 33.7% [at 10 µM] (inactive). Next, `Cc1ccc(S(=O)(=O)N2CC[C@@H]3[C@@H](CO)Nc4ccc(-c5cccc(C(=O)N(C)C)c5)cc4[C@@H]32)cc1`: 30.1% [at 10 µM] (inactive); `COc1ccccc1-c1ccc2c(c1)[C@H]1[C@H](CCN1S(=O)(=O)c1ccc(C)cc1)[C@@H](CO)N2`: 38.9% (inactive). Take `Clc1ccc(-c2nc(N3CCCc4ccccc43)c3ccccc3n2)cc1`: the max activity is 10.7% [at 0.35 µM] (inactive).
